Measured values published in ChEMBL document CHEMBL3988442, “University of Dundee, Small-Polar-MMV Screening Library” (2021).
About 1,200 (3.2%) of roughly 38,000 compounds showed an effect of 50% or more. The median lay at about -58%. For the sample, strong results were picked, then their nearest neighbours and some compounds at random.

System: Plasmodium falciparum
Assay: Calibr Malaria Delayed Death Assay SOP
Assay type: functional, organism-based
Parameters: scale not given: in the data most compounds retested in dose-response had high values
Conditions: concentration 4.99e-06 (unit not given; other assays of the set use mol/L)

Row | SMILES | Percent Effect
1 | CC1CN(C(=O)NCCNc2cnccn2)CCO1 (stereo not drawn) | -97.79%
2 | CC(C)(C)OC(=O)NC1CCCN(Cc2cccc(O)c2)C1 (stereo not drawn) | 51.54%
3 | CN(Cc1ccncc1)CC1CCCN(CCc2ccc(Cl)cc2)C1 (stereo not drawn) | -30.31%
4 | Cc1cc(=O)n(C)cc1NC(=O)Cc1cccc(F)c1 | -34.19%
5 | Cc1cnc(N2CC[C@@H]3O[C@@H](COCC(=O)N(C)C)CC[C@@H]32)nc1.O=C(O)C(F)(F)F | -30.4%
6 | CCC(=O)N1CCC2(CC1)CC(CC(=O)NC1CC1)c1ccccc1O2 (stereo not drawn) | -119.5%
7 | Cc1nc2c(c(NCc3nc4ccccc4s3)n1)CCNCC2 | 71.13%
8 | CC(NC(=O)NCc1cscn1)c1ccc(N2CCOCC2)cc1 (stereo not drawn) | -60.07%
9 | Nc1cc(C(=O)NC2CCCN(CCCc3ccccc3)C2)ccn1 (stereo not drawn) | -86.42%
10 | CC(C)N(C)Cc1cnc2n1CCN(C(=O)Cc1ccccn1)C2.O=C(O)C(F)(F)F.O=C(O)C(F)(F)F | -6.542%
11 | CCNC(=O)CCN1CCCC1c1cccc2c1OCCO2 (stereo not drawn) | 51.42%
12 | O=C(O)C(F)(F)F.O=C1CCCN1Cc1nnc2n1CCN(Cc1ccoc1)CC2 | -13.9%
13 | Cc1cc(N(Cc2ccccn2)C2CC2)n2nc(C(F)(F)F)nc2n1 | -69.19%
14 | Cc1cccc(CN(Cc2cccnc2)C2CC(C)(C)NC(C)(C)C2)n1.O=C(O)CC(O)(CC(=O)O)C(=O)O | 40.19%
15 | CN(C(=O)CSc1ccccn1)C1CCCN(CCc2ccccc2)C1 (stereo not drawn) | -11.51%
16 | O=C(NC1CCN(c2cccc(C(F)(F)F)n2)CC1)C1CC1 | -20.01%
17 | COc1cc(CCC(=O)NC2CCCN(C)C2)ccc1OCC(F)(F)F (stereo not drawn) | 27.9%
18 | COCCCC1(C(=O)O)CCCN(C(=O)c2ccc(Cl)cc2F)C1 (stereo not drawn) | -104.4%
19 | COC(=O)CN1Cc2cc3c(cc2NCCC1=O)OCO3 | -54.83%
20 | Cc1ccc(-c2cc(CNc3ncnc4c3CCNCC4)no2)cc1 | 62.41%
21 | Cc1cc(C)nc(NC2CCC(=O)N(C)C2)n1 (stereo not drawn) | -38.75%
22 | COc1cc(CN2CCCC2)ccc1Oc1ccc2c(c1)CC(CN)O2 (stereo not drawn) | 58.6%
23 | COc1cccc(N2CCC(N3CCOC(C(F)(F)F)C3)CC2)c1 (stereo not drawn) | -105.8%

Row | SMILES | Percent Effect
24 | Cc1ncncc1C(=O)N1CCOC(c2nc(C(C)C)n[nH]2)C1 (stereo not drawn) | -146.2%
25 | CC(c1cc(F)ccc1F)N1CCN(Cc2nccn2C)CC1 (stereo not drawn) | -48.8%
26 | O=C(O)C(F)(F)F.O=C(O)C(F)(F)F.O=C1COC2(CCN(Cc3cccnc3)CC2)CN1c1ccccc1 | -17.97%
27 | CC(NCc1cn(CCC(N)=O)c2ccccc12)c1nncn1C (stereo not drawn) | -188.2%
28 | CCn1ccnc1CNCC1CCN(CC(O)c2ccccc2)CC1 (stereo not drawn) | -30.37%
29 | OC1(CNCc2cnc(N3CCOCC3)nc2)CCCCC1 | -76.92%
30 | COCCN(Cc1ccccc1Cl)c1nc(CCN)nc2ccccc12 | 89.02%
31 | COC(=O)c1cccc(C(=O)N(C)Cc2cccc(F)c2)c1 | -135.6%
32 | CCc1nccn1-c1cncc(C2CCCN2Cc2ccccn2)n1 (stereo not drawn) | -28.75%
33 | Fc1ccc(CN2Cc3nccn3CC(CN3CCOCC3)C2)cc1.O=C(O)C(F)(F)F.O=C(O)C(F)(F)F (stereo not drawn) | -18.4%
34 | O=C(Cc1cccs1)N1CCn2cc(Cn3cccn3)nc2C1.O=C(O)C(F)(F)F | -86.13%
35 | COc1cccc([C@@H]2CCN(Cc3cn(C)c4ccccc34)C[C@H]2O)c1 | 77.7%
36 | Cc1cccc2c(CCNC(=O)NCC[S+](C)[O-])c[nH]c12 (stereo not drawn) | -101.3%
37 | O=C(O)C(F)(F)F.c1cnc(N2CCOC3(CCN(CC4CCOC4)CC3)C2)nc1 (stereo not drawn) | -16.11%
38 | OC1(CNC2CCN(c3ccccn3)CC2)CCc2ccccc21 (stereo not drawn) | 27.14%
39 | Cc1n[nH]cc1CNCC1(c2ccccc2Cl)CCOCC1 | 55.9%
40 | COCC1c2nnn(C)c2CCN1C(=O)Cc1ccccn1 (stereo not drawn) | -28.75%
41 | Cc1ccc(CN2C[C@H](OCC3CCN(C)CC3)[C@H]3COC[C@H]32)o1 | 12.64%
42 | CC(C)NC(=O)C1CN(C(=O)Cc2ccccc2)CC12CCOCC2 (stereo not drawn) | -95.53%
43 | Cc1ccc(-n2ncc(C(=O)N(C)C3CCN(C)CC3)c2N)cc1C | -13.94%
44 | Cc1cnc(N2C[C@H]3CCCC(N(C)Cc4ccccn4)[C@H]3C2)nc1.O=C(O)C(F)(F)F (stereo partly drawn) | -10.03%
45 | COc1ccc(C2CCN(Cc3cscn3)CC2)cc1 | -93.29%
46 | Cc1cc(Cl)ccc1S(=O)(=O)NCC(C)N1CCN(C)CC1 (stereo not drawn) | 73.33%

Row | SMILES | Percent Effect
47 | CC(NCCn1cccn1)c1cc(F)ccc1F (stereo not drawn) | 0.142%
48 | Oc1ccc(Cl)cc1CNCc1ccccc1Cl | 75.8%
49 | O=C1N(Cc2cccc(F)c2F)CCCC1(O)CNC1CCCC1 (stereo not drawn) | 59.35%
50 | CCOCc1nc(N2CCCC2)sc1C(=O)NCc1ccco1 | -71.71%
51 | CCOc1ccccc1-c1noc(CN2CCCC(O)C2)n1 (stereo not drawn) | -111.8%
52 | CO[C@@H]1CCN(c2nnc(C)s2)C[C@@H]1Cc1ccccc1.O=C(O)C(F)(F)F | -42.62%
53 | COc1cc(CNC(C)Cn2cccn2)cc(OC)c1OC.Cl (stereo not drawn) | -15.53%
54 | CC(CC(=O)c1ccco1)NC(=O)c1ccon1 (stereo not drawn) | -111.2%
55 | CCOc1ccc(C(=O)N2CCCCC2Cn2nc(C)cc2C)cn1 (stereo not drawn) | -93.63%
56 | COc1ccc(S(=O)(=O)NCCn2cnc(C)cc2=O)cc1C | -119.1%
57 | Cc1cc(C(=O)N2CCc3nc(N4CCOCC4)nc(C)c3C2)c(C)o1.O=CO | -46.43%
58 | CC1c2cccn2CCN1C(=O)CCc1nc(-c2ccccc2)no1 (stereo not drawn) | -13.83%
59 | CCNC(=O)[C@@H]1C[C@H](N)CN1c1cc(CC)nc(N(C)C)n1 | -75.2%
60 | O=C(O)C(F)(F)F.O=C(O)C(F)(F)F.O=C1NC2(CCN(Cc3ccoc3)CC2)CC1c1ccncc1 (stereo not drawn) | -15.5%
61 | CNCCCNC1CCN(c2ccc(-n3ccnc3)cc2)CC1 | 32.68%
62 | Nc1nc2c(c(N3CCCC(CN4CCCC4=O)C3)n1)CCNCC2 (stereo not drawn) | -109.9%
63 | CN(C)c1ccc(C(=O)N2CCN(Cc3cscn3)CC2)cc1F | -147.3%
64 | COc1ccc(CNC(C)Cn2cccn2)c(OC)c1OC.Cl (stereo not drawn) | -41.68%
65 | Fc1cccc(C(NCc2ncc[nH]2)c2ccccn2)c1 (stereo not drawn) | 91.42%
66 | CN(C)C(=O)CN1CCN(Cc2coc(-c3cccc(F)c3)n2)CC1 | -61.15%
67 | Nc1nc(CN2CCCC(Cn3cncn3)C2)nc2ccccc12 (stereo not drawn) | -138.6%
68 | CN(C)C(=O)CN1C[C@@H]2CC[C@H](C1)N(C/C=C/c1ccc(F)cc1)C2 | 41.87%
